HP1b binding inh – inhibitors of HP1-beta chromodomain binding to methylated histone tails; P83916; AlphaScreen HP1-beta / biotin-H3K9me3 peptide binding; Potency, µM (doses to about 114 µM), for the others: at the top dose activity change, negative = inhibition, actives largely listed as inhibitors; 390,000 compounds, 0.56% hits; further: nearly all actives have a fitted effect of over 70% in size
Target sequence (P83916 whole entry, looked up): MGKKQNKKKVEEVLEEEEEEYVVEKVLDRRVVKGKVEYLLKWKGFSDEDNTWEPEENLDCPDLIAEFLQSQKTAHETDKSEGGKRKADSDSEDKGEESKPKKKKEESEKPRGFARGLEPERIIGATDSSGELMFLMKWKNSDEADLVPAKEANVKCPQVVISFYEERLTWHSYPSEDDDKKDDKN
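HP1-beta protein (50 nM final) preincubated 30 min at room temperature with biotinylated H3(1-18)K9me3 peptide (50 nM) in PBS pH 7.4, 0.01% Tween-20, then compound added for 30 min. AlphaScreen streptavidin donor/nickel chelate acceptor beads (10 ug/mL final), 30 min dark, luminescence read.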
BAZ2B block – inhibitors of human BAZ2B bromodomain. 360,000 compounds, 4.4% hits. Potency, µM (top dose mostly 114 µM), without a hit: at the top dose activity change, negative = inhibition, actives largely listed as inhibitors. AID 504333. AlphaScreen BAZ2B-H3K14Ac peptide displacement. Q9UIF8; further: on the % scale 0 is the no-effect control and ±100 the full control effect; nearly all actives have a fitted effect of over 60% in size
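Compounds, titrated to a top concentration of 110 uM, were incubated 30 min at room temperature with preformed BAZ2B/acetyl-K14 H3 peptide complex (50 nM each). Proximity signal was measured by AlphaScreen after 20 min with beads.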
L3MBTL1 inh – blocks human L3MBTL1. Q9Y468. AlphaScreen L3MBTL1–H3K9me1 peptide binding. Potency, µM (top dose mostly 57.1 µM), for inactives: at the top dose activity, negative = inhibition, most hits filed as inhibitors. 230,000 compounds, 0.66% hits; further: on the % scale 0 is the no-effect control and ±100 the full control effect; nearly all actives have a fitted effect of over 60% in size
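First, the protein-peptide complex forms for 30 min at room temperature (L3MBTL1 50 nM, biotinylated H3K9me1 peptide 75 nM). Next, compounds are pin-transferred and incubated 30 min. Finally, AlphaScreen beads are added and read after 30 min.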
JMJD2A Tudor – blocks the human JMJD2A Tudor domain; O75164; AlphaScreen JMJD2A-Tudor / H3K4me3 peptide binding; Potency, µM (top dose mostly 114 µM), without a hit: at the top dose activity change, negative = inhibition, usual class: inhibitors; 390,000 compounds, 4.4% hits; further: on the % scale 0 is the no-effect control and ±100 the full control effect; nearly all actives have a fitted effect of over 50% in size
Sfp PPTase inh – blocks B. subtilis Sfp PPTase activity; Q9F4F7; Biochemical Sfp PPTase activity, qHTS; Potency, µM, without a hit: largest response in the series, negative = inhibition, most hits filed as inhibitors; 310,000 compounds, 3.5% hits; AID 1490;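 further: the enzyme is Sfp with the accession as filed and its product quenches rhodamine fluorescence; 0% = enzyme reaction without inhibitor and -100% = no enzyme wells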
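After 15 min at room temperature with compound, 15 nM Sfp received 5 uM rhodamine-CoA plus 12.5 uM BHQ-2-ybbR (50 mM Hepes pH 7.6, 10 mM MgCl2). Rate came from the fluorescence difference over 30 min, ex 525/em 598 nm.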
G9a block – blocks human histone lysine methyltransferase G9a | Q96KQ7 | G9a H3K9 monomethylation, AlphaScreen, 2 h | Potency, µM (top dose mostly 102 µM), without a hit: at the highest dose activity, negative = inhibition, usual class: inhibitors | 350,000 compounds, 8.8% hits; further: on the % scale 0 is the no-effect control and ±100 the full control effect; nearly all actives have a fitted effect of over 75% in size
Target sequence (Q96KQ7 913-1193 limits assumed): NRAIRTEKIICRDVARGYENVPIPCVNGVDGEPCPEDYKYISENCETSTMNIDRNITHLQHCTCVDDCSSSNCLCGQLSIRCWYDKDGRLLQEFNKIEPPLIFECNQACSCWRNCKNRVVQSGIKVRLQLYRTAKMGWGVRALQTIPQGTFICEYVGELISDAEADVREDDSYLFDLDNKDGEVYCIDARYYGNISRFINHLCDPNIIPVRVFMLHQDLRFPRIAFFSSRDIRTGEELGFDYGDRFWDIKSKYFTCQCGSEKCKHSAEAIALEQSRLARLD
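AlphaScreen detection with an anti-monomethyl H3K9 antibody quantified product after a 2 h room-temperature reaction containing 500 nM biotinylated H3K9 peptide, 20 µM SAM and 20 nM enzyme, which had been preincubated 15 min with compound.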
The depositor's hits bear a star; ? = inconclusive; nt = no result shown; [ ] = dose if it differs, or a comment. Sampled rows, rich in hits. Any-hit rate of the full collection: about 12%. The call rests on the fitted dose curve; in most records, active means well fitted curve in the direction sought with a large enough effect; inconclusive means small, poorly fitted or top-dose-only effect, or another doubt; inactive means no such curve, though single readings can be large; an effect the other way counts as inactive or inconclusive. Potency means the concentration at half of the fitted maximal effect.

SMILES	HP1b binding inh	BAZ2B block	L3MBTL1 inh	JMJD2A Tudor	Sfp PPTase inh	G9a block
O=C(CN1C(=O)NC2(CCCCC2)C1=O)Nc1ccc(N2CCCCC2)cc1	-23%	nt	-11%	-34%	nt	nt
O=C(Nc1nnc(SCCN2CCOCC2)s1)C1CC(=O)N(c2ccc(F)cc2)C1 (configuration not stated)	23%	-30%	nt	-24%	-21%	45µM*
COc1ccc(/C(C)=N/Nc2nc(C)cc(-c3ccccc3)n2)cc1	19%	nt	nt	-17%	nt	nt
CC1CCN(S(=O)(=O)c2cc(C(=O)N3CCN(c4cccc(Cl)c4)CC3)n(C)c2)CC1	4%[57 µM]	-18%	nt	-35%	nt	7%[59 µM]
Oc1ccc(/C=N/N2CCCCC2)c(O)c1O	-22%[57 µM]	?	nt	8.9µM*	7.9µM*	1.6µM*
COC(=O)Nc1ccc(S(=O)(=O)N2CCC(C(=O)N3CCC(C)CC3)CC2)cc1	-3%	-8%	-9%	11µM*	1%	11%
Cc1ccc(Nc2nnc(SCC(=O)Nc3cccc(S(=O)(=O)N4CCCCC4)c3)s2)cc1	14%	-20%	-14%	-28%[57.1 µM]	22%	40µM*
CCNC(=S)Nc1cc(C)ccn1	28%	-2%	-3%	-17%	?	1µM*
CCOc1cccc(-c2nnc3sc(-c4cc(OC)c(OC)c(OC)c4)nn23)c1	14%	10%	0%	-17%	-12%	79µM*
CCCOc1ccc(C2=NC(c3ccc(F)cc3)=Nc3ccc(OC)cc3N2)cc1	2%	10µM*	nt	?	nt	-23%[59 µM]
CCn1c(Sc2nc(C)nc3scc(-c4cccs4)c23)n[nH]c1=O	62%	-9%	4%	-17%[57.1 µM]	1%	45µM*
O=C(COC(=O)[C@@H]1CC(O)CN1S(=O)(=O)c1ccc([N+](=O)[O-])cc1)NC12CC3CC(CC(C3)C1)C2 (some centres not stated)	13%	-6%	-1%	-8%	7%	20µM*
Cc1ccc(N2CCN(C(=O)NCc3noc4ccc(C)cc34)CC2)c(C)c1	29%	-35%	nt	-15%	nt	-23%[59 µM]
CC(=O)N/C(=C\c1ccc(C)o1)C(=O)NCc1ccccc1	43%	-2%	-2%	-28%	-4%	71µM*
COc1ccccc1N1CCN(C(=O)c2cnn(-c3ccc(F)cc3F)c2C2CCNCC2)CC1	20%	3%[57.1 µM]	nt	-34%	nt	-20%[59 µM]
CCCCN1C(=O)C(O)(c2c[nH]c3ccccc23)c2cc(Br)ccc21 (configuration not stated)	-1%	?	nt	-32%	nt	-41%[59 µM]
COc1cc(CO)cc(Br)c1OCC(=O)O	30%	-4%	nt	?	-3%	50µM*
COc1ccc(-n2c(C)cc(/C=C3\SC(=S)NC3=O)c2C)cc1	9%	-12%	-7%	-23%	2%	nt
Cc1ccnc(NC(c2cc(C)ccc2O)c2ccc3cccnc3c2O)c1 (configuration not stated)	7%	22µM*	nt	28µM*	nt	10µM*
Cc1ccsc1/C=C1/SC(=O)N(CC(=O)N2CCOCC2)C1=O	38%	-24%	-9%	-2%	3%	13%
Cc1ccc2c(c1)c1c(c(=O)n(-c3cccc(Cl)c3)c(=O)n1C)n2C	-1%	-4%	nt	-8%	nt	2%[59 µM]
CCOC(=O)C1=C(CBr)NC(=O)NC1C (configuration not stated)	31%	50µM*	10%	?	19%	28µM*
CCCC(C)NC(=O)c1ccc2[nH]c3c(c2c1)CC(C)CC3 (configuration not stated)	10%	61%	28%	-26%	-5%	?
COc1ccc(-c2nc3ccccc3n3c(-c4cccc(C)c4)c4c(=O)n(C)c(=O)n(C)c4c23)cc1OC	17%	-2%	nt	-35%	nt	-5%[59 µM]
Cc1cccc(N=Nc2c(N)n[nH]c2N)c1	-17%	40µM*	-3%	?	5%	-12%
SMILES	HP1b binding inh	BAZ2B block	L3MBTL1 inh	JMJD2A Tudor	Sfp PPTase inh	G9a block
O=C(CSc1nc(=O)n(Cc2ccncc2)c2c1CCC2)Nc1ccccc1	24%	5%	nt	5%	nt	4%[59 µM]
COc1ccc(CN2CCNC(=O)C2CC(=O)O)cc1OC (configuration not stated)	46%	-3%	?	-3%	8%	?
COc1ccccc1NC(=O)Cn1c(=O)n(CC(=O)NCc2ccccc2Cl)c(=O)c2sccc21	24%	4%	nt	3%	nt	-1%[59 µM]
CC(=O)OCc1c(C(F)(F)F)nn(C)c1Oc1ccccc1	23%	16%	12%	3%	25%	-8%[59 µM]
Cc1ccc(S(=O)(=O)N2CCN(Cc3cc(=O)n4nc(-c5ccccc5Cl)sc4n3)CC2)cc1	25%[57 µM]	2%	nt	5%	nt	-5%[59 µM]
COc1cc(NC(=O)COC(=O)C2CC(O)CN2S(=O)(=O)c2ccc(Cl)cc2)c(C)cc1[N+](=O)[O-] (configuration not stated)	21%	nt	nt	-26%	nt	nt
COc1cccc(-c2ccc3ncnc(NCCNC(C)=O)c3c2)c1	nt	nt	nt	nt	20%	-22%[0.501 µM]
CN1CCN(c2oc(-c3ccco3)nc2S(=O)(=O)c2ccccc2)CC1	28%	3%	-6%	-9%	-1%	?
COc1ccc(OC)c(C2C(C(=O)c3ccco3)=C(O)C(=O)N2CC2CCCO2)c1 (configuration not stated)	-9%	?	nt	-7%	-1%	50µM*
CC(C)Nc1nc(NC(C)C)nc(N(C)N)n1	30%	3.2µM*	nt	35µM*	13%	52%[59 µM]
NNC(=O)c1ccc2c(c1)S(=O)(=O)NNC2=O	77%	-32%	11%	28µM*	-5%	11µM*
CCn1cc2c(n1)-c1c(oc(C(=O)Nc3cccc(C(F)(F)F)c3)c1C)CC2	17%	-31%	nt	-29%	nt	?
O=C(O)c1ccccc1/C=N/n1c(C2CCCCC2)n[nH]c1=S	-25%	-12%	nt	7.9µM*	-12%	22µM*
O=C(CSc1ccccc1)NCc1ccc2c(c1)CCN2C(=O)c1ccc(Cl)cc1	34%	7%	nt	-17%	nt	17%[59 µM]
O=C(O)C1CCN(Cc2ccccn2)CC1	-20%	?	32%	?	0%	25µM*
CCCSc1nnc2[nH]c(=O)cc(C)n12	85%	-2%	nt	-4%	nt	4%[59 µM]
CCOc1ccc(-n2c(C)cc(/C=N/N(C)C)c2C)cc1	-18%	?	-25%	45µM*	11%	45µM*
Cc1ccc(C(C)C)c(OCC(=O)N/N=C/c2cccn2C)c1	?	25µM*	nt	?	0%	nt
